# Test results reported in publication PMC3218832.
# Experiments:
# Experiment in all cases: protein binding microarray; high values mean tight binding
# Details in all cases: dsDNA, one strand shown
# [1] = molecular target: RELARELA (p65 homodimer) (Homo sapiens, UniProt Q04206 1-307)
# [2] = molecular target: p50p50 homodimer (Homo sapiens, UniProt P19838 7-356)
# [3] = molecular target: T1, p52p52 homodimer (Homo sapiens, UniProt Q00653 4-332)
# T1 sequence: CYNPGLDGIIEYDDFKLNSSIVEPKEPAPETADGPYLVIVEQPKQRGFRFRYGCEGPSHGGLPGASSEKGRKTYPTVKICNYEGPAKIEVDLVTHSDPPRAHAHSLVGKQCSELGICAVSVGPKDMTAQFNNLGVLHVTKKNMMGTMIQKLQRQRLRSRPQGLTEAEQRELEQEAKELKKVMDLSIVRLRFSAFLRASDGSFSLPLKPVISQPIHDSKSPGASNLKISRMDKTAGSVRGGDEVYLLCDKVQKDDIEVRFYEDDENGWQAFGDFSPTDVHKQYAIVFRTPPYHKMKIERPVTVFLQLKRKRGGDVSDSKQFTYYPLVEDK
# [4] = molecular target: RELA (p65) subunit of heterodimer;p50 subunit (Homo sapiens;Homo sapiens, UniProt Q04206;P19838 1-307;7-356)
# [5] = molecular target: RELA (p65) subunit of heterodimer;p52 subunit (Homo sapiens;Homo sapiens, UniProt Q04206;Q00653 1-307;4-332)
# [6] = molecular target: RELB subunit;p50 subunit (Homo sapiens;Homo sapiens, UniProt Q01201;P19838 120-401;7-356)
# [7] = molecular target: T2, RELB subunit;p52 subunit (Homo sapiens;Homo sapiens, UniProt Q01201;Q00653 120-401;4-332)
# T2 sequence 1: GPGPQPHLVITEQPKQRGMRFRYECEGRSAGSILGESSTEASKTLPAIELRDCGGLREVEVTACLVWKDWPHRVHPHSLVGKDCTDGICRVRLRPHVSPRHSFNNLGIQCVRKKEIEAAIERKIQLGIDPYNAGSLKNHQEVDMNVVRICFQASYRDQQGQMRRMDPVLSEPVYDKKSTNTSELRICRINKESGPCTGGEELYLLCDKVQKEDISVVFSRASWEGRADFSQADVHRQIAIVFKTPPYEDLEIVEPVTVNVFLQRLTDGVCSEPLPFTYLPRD
# T2 sequence 2: T1 sequence
# [8] = molecular target: C-Rel subunit;p50 subunit (Homo sapiens;Homo sapiens, UniProt Q04864;P19838 1-285;7-356)
# [9] = molecular target: T3, C-Rel subunit;p52 subunit (Homo sapiens;Homo sapiens, UniProt Q04864;Q00653 1-285;4-332)
# T3 sequence 1: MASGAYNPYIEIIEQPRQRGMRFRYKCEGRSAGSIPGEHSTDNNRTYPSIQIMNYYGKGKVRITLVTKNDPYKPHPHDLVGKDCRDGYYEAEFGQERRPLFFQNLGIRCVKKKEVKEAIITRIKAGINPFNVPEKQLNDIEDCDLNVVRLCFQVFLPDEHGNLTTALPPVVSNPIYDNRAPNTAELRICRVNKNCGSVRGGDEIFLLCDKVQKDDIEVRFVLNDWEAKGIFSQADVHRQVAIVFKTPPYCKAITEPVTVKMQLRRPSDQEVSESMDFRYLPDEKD
# T3 sequence 2: T1 sequence
# Sequence of p50p50 homodimer (P19838 7-356): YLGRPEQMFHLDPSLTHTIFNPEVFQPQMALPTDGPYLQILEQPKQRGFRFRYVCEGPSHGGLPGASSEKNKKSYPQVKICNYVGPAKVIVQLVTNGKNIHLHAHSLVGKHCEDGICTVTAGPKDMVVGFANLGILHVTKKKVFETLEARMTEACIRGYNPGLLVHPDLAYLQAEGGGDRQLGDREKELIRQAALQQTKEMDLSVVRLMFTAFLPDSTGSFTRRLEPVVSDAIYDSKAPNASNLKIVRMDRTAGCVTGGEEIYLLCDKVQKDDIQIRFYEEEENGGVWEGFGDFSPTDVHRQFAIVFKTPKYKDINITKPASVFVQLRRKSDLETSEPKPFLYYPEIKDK
# Sequence of RELA (p65) subunit of heterodimer;p50 subunit (Q04206 1-307, chain 1 of 2): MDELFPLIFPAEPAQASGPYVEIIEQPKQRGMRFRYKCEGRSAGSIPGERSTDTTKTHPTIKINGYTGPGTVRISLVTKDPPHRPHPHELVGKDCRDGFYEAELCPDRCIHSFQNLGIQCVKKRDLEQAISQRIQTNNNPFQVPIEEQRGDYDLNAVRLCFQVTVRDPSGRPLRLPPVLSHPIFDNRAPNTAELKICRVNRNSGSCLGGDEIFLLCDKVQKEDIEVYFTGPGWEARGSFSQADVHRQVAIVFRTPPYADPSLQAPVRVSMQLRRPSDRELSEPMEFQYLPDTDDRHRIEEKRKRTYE
# Sequence of RELA (p65) subunit of heterodimer;p50 subunit (P19838 7-356, chain 2 of 2): as the sequence (P19838 7-356) above
# Sequence of RELARELA (p65 homodimer) (Q04206 1-307): as the sequence (Q04206 1-307, chain 1 of 2) above
Sequence,binding signal [1] [z-score],binding signal [2] [z-score],binding signal [3] [z-score],binding signal [4] [z-score],binding signal [5] [z-score],binding signal [6] [z-score],binding signal [7] [z-score],binding signal [8] [z-score],binding signal [9] [z-score]
CGATGTGTCCC,0.341,-0.155,0.228,0.0812,0.0701,-0.0289,0.0454,0.132,0.074
AAGATGCCCCC,0.101,1.09,0.461,0.893,0.788,0.97,1.17,1.03,0.633
GAATATCCCCC,0.817,1.35,1.71,1.94,1.64,1.97,1.9,1.33,1.58
GGATAGGTCCC,-0.076,-0.336,0.0228,-0.276,-0.141,-0.137,-0.101,-0.467,-0.334
GAGGTAGTCCC,0.343,0.907,0.506,0.436,0.326,0.57,0.233,0.447,0.318
CGGGGCACCCC,0.313,0.323,1.21,0.7,1.06,0.451,1.1,0.899,1.43
CAAAAAGTCCC,2.29,1.2,2.38,1.75,1.58,2.23,1.75,1.53,2.25
AAGTGTATCCC,-0.0644,-0.719,-0.379,-0.553,-0.504,-0.584,-0.4,-0.695,-0.382
CAAGGATTCCC,1.01,0.585,0.314,0.704,0.382,0.457,0.419,0.93,0.576
CGGGACTCCCC,1.91,0.81,2.76,1.88,1.9,1.59,1.87,1.93,2.5
CAGGGCCTCCC,-0.644,-0.933,-0.467,-0.699,-0.636,-0.64,-0.746,-0.529,-0.502
AAATTTCCCCC,2.97,1.66,2.84,2.63,2.41,2.88,2.69,2.02,2.57
GGAATGGTCCT,0.313,-1.37,-0.493,-0.849,-0.627,-0.903,-0.612,-0.89,-0.524
GAAGGCGTCCC,-0.376,-0.0302,-0.0163,-0.134,-0.134,0.147,0.216,-0.0533,-0.265
AAGTTGATCCC,-0.64,-0.815,-0.6,-0.903,-0.719,-0.688,-0.621,-1.07,-0.615
